In PubChem BioAssay:
Activity calls are given as the source filed them.

Assays:
[1] = binders of probe aFSTL3 on microarray, primary screen, stem cell growth factor project, biochemical, small-molecule microarray, fluorescence 635/667 (AID 1064); conditions: higher = more signal;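 further: measures binding of the biotinylated anti-FSTL3 antibody to printed compounds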
[2] = binders from COS7 lysate, DM2A8 probe, primary screen, torsin A project, cell lysate, small-molecule microarray, fluorescence 635/667 (AID 1065); conditions: higher = more signal, COS7 lysate expressing mutant human TOR1A
[3] = binders of probe aFGF2 on microarray, primary screen, stem cell growth factor project, biochemical, small-molecule microarray, fluorescence 635/667 (AID 1067); conditions: higher = more signal;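 further: measures binding of biotinylated aFGF2 protein to printed compounds on slides; z-score merges feature fluorescence and signal-to-noise across triplicate slides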
[4] = binders of probe aFGF10 on microarray, primary screen, stem cell growth factor project, biochemical, small-molecule microarray, fluorescence 635/667 (AID 1071); conditions: higher = more signal;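 further: score merges 667 nm spot intensity and signal to noise from triplicate slides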
[5] = target: Neurogenic locus notch homolog protein 2 (Homo sapiens) (UniProt Q04721); experiment: Notch2 binders on small-molecule microarrays, primary screen, biochemical, small-molecule microarray, 635 nm fluorescence, stem cell growth factors (AID 1073); conditions: Notch2 binding, higher = more signal
Neurogenic locus notch homolog protein 2 (Homo sapiens), sequence (Q04721 whole entry, looked up, canonical isoform): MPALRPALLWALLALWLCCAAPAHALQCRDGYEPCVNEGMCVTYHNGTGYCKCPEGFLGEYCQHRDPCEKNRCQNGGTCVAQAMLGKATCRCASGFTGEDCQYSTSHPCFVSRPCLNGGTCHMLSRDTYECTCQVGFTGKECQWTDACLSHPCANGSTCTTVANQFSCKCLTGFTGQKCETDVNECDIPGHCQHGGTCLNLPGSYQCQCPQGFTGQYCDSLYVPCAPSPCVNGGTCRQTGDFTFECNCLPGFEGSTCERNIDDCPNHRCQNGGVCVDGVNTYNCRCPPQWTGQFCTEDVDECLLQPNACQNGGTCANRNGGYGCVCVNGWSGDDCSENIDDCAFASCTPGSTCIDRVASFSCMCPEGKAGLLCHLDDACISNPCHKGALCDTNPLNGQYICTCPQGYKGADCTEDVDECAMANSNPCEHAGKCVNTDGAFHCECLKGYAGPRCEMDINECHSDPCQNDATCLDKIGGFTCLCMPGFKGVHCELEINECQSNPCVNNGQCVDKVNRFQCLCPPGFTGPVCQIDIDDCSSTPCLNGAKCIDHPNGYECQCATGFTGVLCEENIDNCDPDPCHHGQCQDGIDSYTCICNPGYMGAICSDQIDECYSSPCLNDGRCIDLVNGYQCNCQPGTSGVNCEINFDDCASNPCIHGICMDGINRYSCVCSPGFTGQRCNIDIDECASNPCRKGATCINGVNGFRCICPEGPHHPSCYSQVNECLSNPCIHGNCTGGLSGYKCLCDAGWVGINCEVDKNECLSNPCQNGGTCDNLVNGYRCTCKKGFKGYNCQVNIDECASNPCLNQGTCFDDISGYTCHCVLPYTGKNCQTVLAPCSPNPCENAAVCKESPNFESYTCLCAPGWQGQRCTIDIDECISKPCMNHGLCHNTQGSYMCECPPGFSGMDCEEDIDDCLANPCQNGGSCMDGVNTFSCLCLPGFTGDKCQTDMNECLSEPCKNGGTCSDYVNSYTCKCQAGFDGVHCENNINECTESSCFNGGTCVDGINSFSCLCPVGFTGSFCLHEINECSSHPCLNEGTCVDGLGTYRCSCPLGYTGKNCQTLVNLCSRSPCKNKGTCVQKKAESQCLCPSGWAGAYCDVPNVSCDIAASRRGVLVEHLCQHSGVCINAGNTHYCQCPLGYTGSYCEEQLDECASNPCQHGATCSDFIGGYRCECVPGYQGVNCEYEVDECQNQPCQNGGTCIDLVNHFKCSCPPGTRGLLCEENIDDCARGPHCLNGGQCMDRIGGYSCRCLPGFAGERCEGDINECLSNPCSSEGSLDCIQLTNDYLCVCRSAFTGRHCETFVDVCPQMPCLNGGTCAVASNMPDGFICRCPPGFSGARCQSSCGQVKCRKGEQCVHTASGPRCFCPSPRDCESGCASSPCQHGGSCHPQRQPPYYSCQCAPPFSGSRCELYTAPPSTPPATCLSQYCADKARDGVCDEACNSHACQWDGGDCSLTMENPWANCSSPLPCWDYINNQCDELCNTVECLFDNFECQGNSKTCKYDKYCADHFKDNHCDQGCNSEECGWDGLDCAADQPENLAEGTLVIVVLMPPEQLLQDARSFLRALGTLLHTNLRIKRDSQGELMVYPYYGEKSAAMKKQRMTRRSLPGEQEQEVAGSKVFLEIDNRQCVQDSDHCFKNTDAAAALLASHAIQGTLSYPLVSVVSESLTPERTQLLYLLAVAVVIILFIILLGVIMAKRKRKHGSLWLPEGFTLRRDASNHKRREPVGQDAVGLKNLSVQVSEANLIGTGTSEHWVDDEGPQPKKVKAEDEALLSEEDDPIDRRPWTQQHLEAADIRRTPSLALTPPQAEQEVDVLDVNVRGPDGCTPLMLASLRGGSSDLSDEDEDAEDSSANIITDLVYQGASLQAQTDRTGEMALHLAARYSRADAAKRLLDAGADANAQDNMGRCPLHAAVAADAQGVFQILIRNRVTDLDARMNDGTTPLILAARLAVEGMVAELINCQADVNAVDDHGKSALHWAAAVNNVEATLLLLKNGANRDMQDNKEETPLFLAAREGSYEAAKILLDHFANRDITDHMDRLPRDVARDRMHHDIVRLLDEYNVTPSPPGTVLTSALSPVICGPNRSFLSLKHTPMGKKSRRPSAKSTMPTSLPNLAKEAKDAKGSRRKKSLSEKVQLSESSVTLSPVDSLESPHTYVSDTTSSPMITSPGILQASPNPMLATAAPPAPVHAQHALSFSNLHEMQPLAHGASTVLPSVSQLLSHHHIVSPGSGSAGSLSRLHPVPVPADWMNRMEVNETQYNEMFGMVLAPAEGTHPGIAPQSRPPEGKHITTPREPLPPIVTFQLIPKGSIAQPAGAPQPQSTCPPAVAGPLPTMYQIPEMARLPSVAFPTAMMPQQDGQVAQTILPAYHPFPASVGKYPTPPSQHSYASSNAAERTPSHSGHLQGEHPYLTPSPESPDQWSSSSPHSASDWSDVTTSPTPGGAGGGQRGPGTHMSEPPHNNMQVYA

[6] = target: Pro-neuregulin-1, membrane-bound isoform (Homo sapiens) (UniProt Q02297); experiment: NRG1 binders on small-molecule microarrays, primary screen, psychiatric disease protein project, biochemical, small-molecule microarray, fluorescence 635/667 (AID 1075); conditions: NRG1 binding, 635 nm fluorescence, higher = more signal;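 further: score combines 667 nm spot fluorescence with signal to noise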
Pro-neuregulin-1, membrane-bound isoform (Homo sapiens), sequence (Q02297 whole entry, looked up, the tested form may be a part, canonical isoform): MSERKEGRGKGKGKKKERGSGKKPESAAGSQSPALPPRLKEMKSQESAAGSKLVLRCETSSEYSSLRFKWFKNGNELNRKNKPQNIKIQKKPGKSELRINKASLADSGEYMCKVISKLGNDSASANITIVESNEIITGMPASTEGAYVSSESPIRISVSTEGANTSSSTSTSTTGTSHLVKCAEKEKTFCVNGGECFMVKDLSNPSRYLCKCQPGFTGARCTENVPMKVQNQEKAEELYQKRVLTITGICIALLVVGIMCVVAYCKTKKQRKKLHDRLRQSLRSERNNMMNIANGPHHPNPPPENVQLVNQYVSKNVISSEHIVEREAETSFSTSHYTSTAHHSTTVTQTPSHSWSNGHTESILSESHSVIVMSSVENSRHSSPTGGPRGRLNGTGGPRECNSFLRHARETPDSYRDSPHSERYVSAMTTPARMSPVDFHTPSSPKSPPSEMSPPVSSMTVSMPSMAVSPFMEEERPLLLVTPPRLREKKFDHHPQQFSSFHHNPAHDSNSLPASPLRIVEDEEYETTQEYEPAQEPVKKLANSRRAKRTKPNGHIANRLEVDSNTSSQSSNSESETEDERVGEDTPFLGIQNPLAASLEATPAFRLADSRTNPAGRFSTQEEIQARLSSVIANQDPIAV

[7] = tested on: Neuregulin-1 EGF-like domain; experiment: binders of neuregulin-1 EGF-like domain, primary screen, biochemical, small-molecule microarray, 635 nm fluorescence (AID 1081); conditions: small-molecule microarray binding, higher = more signal;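 further: binding of the protein to compounds printed on small-molecule microarray slides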
[8] = FRG1 promoter luciferase signal modulators, primary screen, FRG1 inhibition for FSHD, cell-based, C2C12 myotubes, firefly/Renilla luciferase, luminescence (AID 1084); conditions: higher = more signal, called active from +8 up or from −8 down
[9] = binders of probe aFST on microarray, primary screen, stem cell growth factor project, biochemical, small-molecule microarray, fluorescence 635/667 (AID 1086); conditions: higher = more signal;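 further: score merges 667 nm fluorescence with signal-to-noise of each printed compound spot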
[10] = binders of probe aHhip on microarray, primary screen, stem cell growth factor project, biochemical, small-molecule microarray, fluorescence 635/667 (AID 1087); conditions: higher = more signal;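 further: score merges spot fluorescence at 667nm with spot signal to noise ratio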
[11] = tested on: PRMT1 (protein arginine N-methyltransferase 1); experiment: PRMT1 binders on small-molecule microarrays, primary screen, biochemical, small-molecule microarray, 635 nm fluorescence (AID 1088); conditions: small-molecule microarray binding, higher = more signal;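 further: binding of Prmt1 protein to compounds spotted on small-molecule microarray slides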
[12] = yeast growth modulation, basal conditions, primary screen, YJM789 clinical isolate, OD600, 24 h (AID 1089);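 further: growth of clinical yeast isolate S. cerevisiae YJM 789 seeded 1000 cells per well; test concentration not given here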; conditions: S. cerevisiae YJM789 growth, higher = more signal, called active from +8 up or from −8 down
[13] = fission yeast growth modulation, primary screen, strain 972, OD600, 24 h, no modulator (AID 1090);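 further: basal condition with compound alone and no growth modifier present; test concentration not given here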; conditions: S. pombe 972 growth, higher = more signal, called active from +8 up or from −8 down
[14] = S. cerevisiae growth modulation with rapamycin, primary screen, strain BY4716, OD600, 96 h (AID 1091); conditions: higher = more signal, called active from +8 up or from −8 down; further: test concentration not given here
[15] = target: Torsin-1A-interacting protein 2 (Homo sapiens) (UniProt Q8NFQ8); experiment: LULL1 binders on small-molecule microarray, primary screen, cell lysate, human LULL1 lysate, 635/667 nm fluorescence (AID 1092); conditions: hLULL1 lysate binding, 635 nm fluorescence, higher = more signal;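 further: probe is lysate of COS7 cells overexpressing human LULL1; score merges per-feature 667 nm fluorescence with signal-to-noise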
Torsin-1A-interacting protein 2 (Homo sapiens), sequence (Q8NFQ8 whole entry, looked up): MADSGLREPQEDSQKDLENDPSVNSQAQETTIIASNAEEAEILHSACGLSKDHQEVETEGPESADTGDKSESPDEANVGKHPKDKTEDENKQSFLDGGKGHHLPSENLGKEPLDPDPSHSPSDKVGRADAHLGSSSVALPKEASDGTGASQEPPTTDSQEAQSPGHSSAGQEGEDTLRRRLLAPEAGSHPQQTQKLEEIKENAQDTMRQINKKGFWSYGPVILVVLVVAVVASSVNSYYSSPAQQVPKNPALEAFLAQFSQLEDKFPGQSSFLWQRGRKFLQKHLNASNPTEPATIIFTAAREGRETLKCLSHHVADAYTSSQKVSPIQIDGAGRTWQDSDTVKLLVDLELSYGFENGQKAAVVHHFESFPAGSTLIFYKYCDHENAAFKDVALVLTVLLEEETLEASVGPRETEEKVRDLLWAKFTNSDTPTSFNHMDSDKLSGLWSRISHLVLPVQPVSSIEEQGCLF

[16] = E. coli growth modulation, two-sided OD650, primary screen, E. coli filamentation project, strain DRC41, 24 h (AID 1093); conditions: OD650, 24 h, higher = more signal, called active from +8 up or from −8 down;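 further: MC1000 strain lacking acrAB efflux and sulA so SOS filamentation is blocked; test concentration not given here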
[17] = small-molecule microarray binders of probe aLefty2, primary screen, biochemical, biotinylated probe, 635/667 nm fluorescence (AID 1094); conditions: higher = more signal;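 further: score merges spot fluorescence near 667 nm with spot signal-to-noise ratio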
[18] = tested on: Noggin (protein binding on small-molecule microarray); experiment: Noggin binders on small-molecule microarray, primary screen, biochemical, 635/667 nm fluorescence (AID 1095); conditions: 635 nm fluorescence, higher = more signal;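 further: score merges 667 nm feature fluorescence with signal to noise over triplicate slides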
[19] = target: Neurogenic locus notch homolog protein 3 (Homo sapiens) (UniProt Q9UM47); experiment: NOTCH3 binders on small-molecule microarray, primary screen, biochemical, 635/667 nm fluorescence (AID 1096); conditions: NOTCH3 binding, 635 nm fluorescence, higher = more signal
[20] = small-molecule microarray binders of probe aEGFR, primary screen, biochemical, biotinylated probe, 635/667 nm fluorescence (AID 1097); conditions: higher = more signal;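 further: probe is a biotinylated anti-EGFR antibody binding compounds printed on slides; score combines fluorescence near 667 nm and signal to noise of each spot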

Row | SMILES | composite z-score [1] | composite z-score [2] | composite z-score [3] | composite z-score [4] | composite z-score [5] | composite z-score [6] | composite z-score [7] | z-score [8] | composite z-score [9] | composite z-score [10] | composite z-score [11] | z-score [12] | z-score [13] | z-score [14] | composite z-score [15] | z-score [16] | composite z-score [17] | composite z-score [18] | composite z-score [19] | composite z-score [20]
1 | COCCOC(=O)N1C(=O)[C@@]2(c3cc(C#CCC(C(=O)OC)C(=O)OC)ccc31)[C@H](c1ccc(OCCO)cc1)N1[C@H](c3ccccc3)[C@H](c3ccccc3)OC(=O)[C@H]1[C@@H]2C(N)=O | -0.564 | -0.461 | -0.116 | 0.245 | 1.15 | 0.928 | 1.22 | -0.441 (inactive) | 0.78 | 0.35 | 1.51 | 1.47 (inactive) | 0.561 (inactive) | 4.48 (inactive) | 3.22 | 0.237 (inactive) | 0.011 | 0.543 | 1.13 | -0.0238
2 | [N-]=[N+]=NCc1ccccc1[C@H]1OC(c2ccc(OCCCO)cc2)=N[C@@]1(Cc1ccccc1N=[N+]=[N-])C(=O)NCCN1CCOCC1 | 0.0233 | 0.0401 | 0.14 | 0.981 | 1.61 | 1.49 | 1.1 | 0.342 (inactive) | 1.21 | 0.113 | 1.54 | 0.0051 (inactive) | -13.9 (active) | 0.355 (inactive) | 3.43 | 0.72 (inactive) | 0.328 | 0.476 | 1.02 | -0.0205
3 | COCCOC(=O)N1C(=O)[C@@]2(c3cc(C#CCC(C(=O)OC)C(=O)OC)ccc31)[C@H](C(=O)N1CCCCCCC1)[C@H]1C(=O)O[C@H](c3ccccc3)[C@H](c3ccccc3)N1[C@@H]2c1ccc(O)cc1 | 2.64 | 0.745 | 0.146 | 0.344 | 1.26 | 1.33 | 1.25 | 0.741 (inactive) | 2.37 | 0.801 | 1.49 | 0.405 (inactive) | -0.866 (inactive) | 1.15 (inactive) | 3.19 | 1.04 (inactive) | 1.06 | 1.37 | 1.07 | 0.456
4 | COC(=O)[C@@]1(Cc2ccccc2)[C@H]2c3cc(C(=O)N(C)C)n(Cc4ccccn4)c3C[C@H]2CN1C(=O)c1ccccc1 | 0.907 | 1.6 | 0.305 | 0.76 | 1.15 | 2.33 | 1.31 | 1.01 (inactive) | 1.27 | 0.0302 | 0.664 | 0.249 (inactive) | 0.87 (inactive) | 0.963 (inactive) | 3.68 | -0.537 (inactive) | 0.506 | -0.793 | 1.11 | 0.309
5 | Cc1ccccc1C(O)C1C=CC2C(=O)N(C)C(=O)C2N1Nc1ccc([N+](=O)[O-])cc1[N+](=O)[O-] (stereo not given) | -0.0166 | 0.14 | 0.084 | 0.922 | 1.65 | 1.65 | 1.27 | 0.248 (inactive) | 1.59 | -0.0645 | 1.56 | 0.426 (inactive) | 0.73 (inactive) | 0.969 (inactive) | 3.45 | -1.24 (inactive) | 0.25 | 0.17 | 1.08 | 0.0801
6 | COc1ccccc1CN1C(=O)c2ccccc2[C@@]2(Cc3ccccc3N(C3CC3)C2=O)[C@@H]1c1ccc(CO)cc1 | -0.262 | -0.804 | -0.107 | 0.0106 | -0.461 | 0.937 | -0.0422 | -0.223 (inactive) | 0.0845 | -0.164 | 0.0943 | -0.245 (inactive) | -0.384 (inactive) | -2.24 (inactive) | 0.861 | -0.134 (inactive) | -0.0699 | -0.2 | -0.473 | -0.181
7 | CN(C)C(=O)[C@@]1(Cc2ccccc2N=[N+]=[N-])N=C(c2ccc(OCCCO)cc2)O[C@H]1c1ccccc1N=[N+]=[N-] | 0.982 | 1.2 | 0.125 | 0.765 | 1.51 | 1.46 | 0.73 | -0.325 (inactive) | 1.53 | 0.28 | 1.56 | 0.506 (inactive) | -2.68 (inactive) | 3.01 (inactive) | 2.87 | 0.239 (inactive) | 0.505 | 0.126 | 1.06 | 0.387
8 | COCCOC(=O)N1C(=O)[C@@]2(c3cc(C#CCNC(N)=O)ccc31)[C@H](C(N)=O)[C@H]1C(=O)O[C@H](c3ccccc3)[C@H](c3ccccc3)N1[C@@H]2c1ccc(OCCO)cc1 | -0.147 | 0.0525 | -0.0139 | 0.309 | 1.16 | 0.564 | 0.342 | 1.34 (inactive) | 0.459 | -0.0427 | 1.55 | 0.517 (inactive) | 0.0121 (inactive) | 1.98 (inactive) | 1.53 | -0.27 (inactive) | -0.0054 | 1.23 | 1.07 | -0.0085
9 | C=CCOc1ccc([C@@H]2CC=C(C(=O)OCC)[C@H](c3cccc(Br)c3)N2S(=O)(=O)c2ccc(C)cc2)cc1 | 0.474 | -0.229 | -0.0901 | -0.0763 | -0.672 | 0.866 | 0.0455 | -4.03 (inactive) | 0.176 | -0.3 | -0.227 | -2.1 (inactive) | -0.493 (inactive) | 0.196 (inactive) | 0.652 | -0.372 (inactive) | 0.049 | -0.351 | -0.32 | -0.0456
10 | O=C1C[C@@](C(=O)NCc2ccccc2)(c2ccc([N+](=O)[O-])cc2)[C@@H](c2ccc(CO)cc2I)N1C1CCCCC1 | 1.95 | 0.379 | 0.347 | 0.352 | 1.08 | 0.819 | 1.29 | -0.524 (inactive) | 1.3 | 0.368 | 1.55 | 1.2 (inactive) | 0.856 (inactive) | 3.33 (inactive) | 2.38 | 1.04 (inactive) | 0.569 | 0.924 | 1.12 | 0.695
